Screening results as filed in PubChem.
Sm TGR inh = S. mansoni TGR enzyme inhibition | Potency, µM (titrated, usually from 114 µM), for the others: at the highest dose activity change, negative = inhibition, usual class: inhibitors | AID 485364 | hit rate 3% among 360,000 | Q962Y6 | purified TGR, DTNB reduction, TNB absorbance 405 nm; note: nearly all actives have a fitted effect of over 60% in size
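Kinetic colorimetric format: TGR-catalysed, NADPH-driven DTNB reduction monitored via TNB absorbance. Enzyme dispensed at 20 nM; compound exposure 15 min at room temperature before reaction start.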
Giardia FBPA inh = inhibitors of Giardia lamblia fructose-1,6-bisphosphate aldolase; purified Giardia FBPA; hit rate 0.71% among 290,000; Potency, µM (titrated, usually from 59.6 µM), inactives show at the top dose activity, negative = inhibition, actives largely listed as inhibitors; A8B2U2; note: nearly all actives have a fitted effect of over 55% in size
Target sequence (A8B2U2 whole entry, looked up): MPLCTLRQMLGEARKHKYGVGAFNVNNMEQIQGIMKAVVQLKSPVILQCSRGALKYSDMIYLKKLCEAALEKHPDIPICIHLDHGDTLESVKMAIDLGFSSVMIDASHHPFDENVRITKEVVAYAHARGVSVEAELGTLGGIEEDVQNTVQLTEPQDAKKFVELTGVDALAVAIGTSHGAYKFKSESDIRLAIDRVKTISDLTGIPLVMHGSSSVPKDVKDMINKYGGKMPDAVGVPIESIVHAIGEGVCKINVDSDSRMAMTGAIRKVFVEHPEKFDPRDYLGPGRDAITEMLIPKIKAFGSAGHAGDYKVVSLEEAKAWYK
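40 nM FBPA preincubated 10 min at RT with compound (up to 57.5 uM final), then substrate plus GAPDH/TPI/NAD/arsenate coupling and diaphorase/resazurin added. Fluorescence read after 20 min at RT, 525/598 nm.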
AmpC inh no detg = blocks E. coli AmpC beta-lactamase in detergent-free assay; P00811; AmpC nitrocefin hydrolysis, absorbance 480 nm, 0.0001% Triton; hit rate 0.52% among 330,000; Potency, µM (series often up to 57.1 µM), for inactives: top-dose activity change, negative = inhibition, actives largely listed as inhibitors;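 note: plate controls were no compound for no effect and no enzyme for full effect; nearly all actives have a fitted effect of over 20% in size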
Target sequence (P00811 whole entry, looked up): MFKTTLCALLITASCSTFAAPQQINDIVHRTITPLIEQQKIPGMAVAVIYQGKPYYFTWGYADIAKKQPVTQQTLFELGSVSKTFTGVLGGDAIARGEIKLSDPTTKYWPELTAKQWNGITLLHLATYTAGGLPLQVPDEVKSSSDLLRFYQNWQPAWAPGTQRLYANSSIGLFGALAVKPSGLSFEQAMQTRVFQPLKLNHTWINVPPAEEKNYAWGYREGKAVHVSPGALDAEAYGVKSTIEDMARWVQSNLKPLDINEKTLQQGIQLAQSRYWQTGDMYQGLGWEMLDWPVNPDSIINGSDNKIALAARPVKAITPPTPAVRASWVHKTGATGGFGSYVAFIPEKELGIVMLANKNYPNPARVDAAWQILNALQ
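20 mM phosphate pH 7.0 + 0.01% (detergent screen) or 0.0001% Triton X-100; 5.3 nM AmpC reagent; cpd preinc 15 min RT; nitrocefin (800 uM stock) to start; A480 q20 s × 4 min; Activity was normalised to no-enzyme and no-compound control wells.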
AmpC inh detg = blocks E. coli AmpC beta-lactamase in detergent assay; P00811; AmpC hydrolysis of nitrocefin, absorbance 480 nm, 0.01% Triton; Potency, µM (series often up to 114 µM), for inactives: at the top dose activity change, negative = inhibition, hits mostly inhibitors; hit rate 0.041% among 370,000; AID 485294;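 note: 0% = no-compound wells and -100% = no-enzyme wells; nearly all actives have a fitted effect of over 25% in size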
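AmpC (5.3 nM in the dispensed reagent) in 20 mM phosphate pH 7.0 with 0.01% (detergent screen) or 0.0001% Triton X-100 was preincubated with compounds for 15 min at room temperature. Nitrocefin was then added from an 800 uM solution, and hydrolysis was followed at 480 nm.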
RE007 growth inh = less growth of the S. pombe RE007 Vpr strain | Potency, µM (highest dose often 92.2 µM), for the others: at the top dose activity change, negative = less growth, hits mostly inhibitors | hit rate 0.21% among 360,000 | S. pombe RE007 Vpr strain, BacTiter-Glo ATP luminescence, 24 h; active = well fitted falling curve with a large enough effect; inconclusive = small, poorly fitted or top-dose-only effect; inactive = no such curve, though single readings can be large or run the other way; note: nearly all actives have a fitted effect of over 50% in size
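Fission yeast RE007 carrying one integrated HIV-1 vpr copy, seeded at OD 0.01 in PMG+AL medium with 23 nL pinned compound. Grown 24 h at 30 degrees; viability read by BacTiter-Glo luminescence after 5 min.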
* = called active by the depositor; ? = inconclusive; / = no result shown; [ ] = another dose, or the depositor's remark. Shown are actives, neighbours in structure and some others; about 3.4% of the full set was active somewhere. Unless noted, calls come from the whole dose curve; as a rule, active = well fitted curve in the direction sought with a large enough effect; inconclusive = small, poorly fitted or top-dose-only effect, or another doubt; inactive = no such curve, though single readings can be large; an effect the other way counts as inactive or inconclusive. Unless noted, % is set by controls: 0 for no effect and ±100 for the full control effect; potency is the fitted concentration of half-maximal effect.

SMILES	Sm TGR inh	Giardia FBPA inh	AmpC inh no detg	AmpC inh detg	RE007 growth inh
CCOC(=O)NCc1ccc2[nH]c(C)cc2c1	?	-12%	-21%	?	19%
Cc1ccc(/C=C/C(=O)NCc2cccs2)cc1	3%	-4%	-9%	-7%	-5%
CCN1C(=O)/C(=C/c2ccc(N3CCCC3)cc2)NC1=S	-22%	-2%	28µM*	-5%	-29%
O=C(C1=C[C@@H](c2ccc(Br)cc2)C[C@@H](OCc2ccc(CO)cc2)O1)N1CCN(Cc2ccc3c(c2)OCO3)CC1	-30%	-4%	77%	6%	9%
Cc1ccc(C23CC4CC(CC(C(=O)N5CCN(C)CC5)(C4)C2)C3)cc1	8%	10%	143%	-5%	-10%
CC(=O)Nc1ccc(S(=O)(=O)NCc2nnnn2-c2ccc(Cl)cc2)cc1	-10%	/	?	?	6%
Cc1noc(/C=C/N(C)C)c1S(=O)(=O)N1CCCC(C(=O)NCCC2=CCCCC2)C1 (centres undefined)	0%	10%	96%	?	0%
Cc1ccc(Cn2c(C)c(C(=O)NCc3cccc(C(F)(F)F)c3)sc2=O)cc1	/	/	/	/	0%[18.4 µM]
CS(=O)(=O)c1ccc(Cl)c(C(=O)O)c1	17%	24%	-19%	4%	4%
O=C(CN1C(=O)NC2(CCCC2)C1=O)Nc1ccc(F)c([N+](=O)[O-])c1	-20%	4%	-5%	-6%	2%
ClCc1cc2ccccc2nc1Cl	32µM*	-8%	-21%	-7%	-5%
COc1ccc2c(C)nc(Nc3nc(C)cc(C)n3)nc2c1	11µM*	-26%	-18%	-8%	3%
O=C(Nc1ccc2c(c1)OCCO2)NC1(C(F)(F)F)Oc2ccccc2O1	40µM*	-10%	-42%	?	16%
CC(C)c1cc(Nc2cccc(O)c2)cc(C(C)C)c1O	8.9µM*	-28%	-41%	3%	/
O=C1CN(C(=O)Cn2ncc(Cl)c(Cl)c2=O)c2ccccc2N1	25µM*	-4%	-13%	6%	6%
COc1ccc(CNS(=O)(=O)c2ccc3c(c2)C(C)(C)C(=O)N3C)cc1OC	4%	/	/	2%	/
O=C(O)c1cccc(NC2=C(n3nnc4ccccc43)C(=O)c3ccccc3C2=O)c1	45µM*	?	-1%	-7%	15%
COCC(=O)Nc1ccc(S(=O)(=O)Nc2ccccn2)cc1	-1%	1%	-19%	-16%	4%
O=C(Nc1nc(-c2ccccn2)cs1)Nc1ccc(F)cc1F	5%	?	87%	0%	-4%
COc1ccc(C(C)(C)C)cc1NC(=O)COC(=O)c1nc2nccc(C)n2n1	2%	/	72%	-6%	-5%
CCCC(NC(=O)CCl)c1ccccc1 (centres undefined)	45µM*	-2%	-8%	11%	9%
COC(=O)C1=C(C)N(c2ccc(F)c(Cl)c2)C(=O)C1	25µM*	-6%	-27%	1%	-11%
O=S(=O)(CCN1CCCCC1)Oc1ccc(Cl)cc1Cl	0.45µM*	5%	0%	3%	-4%
COc1ccc(NC(=O)c2c(NCc3sccc3C)sc3c2CCCCC3)c(OC)c1	13µM*	/	/	2%	/
Cc1ccc(-c2nn(-c3ccccc3)cc2C(=O)O)o1	20µM*	-14%	-31%	-5%	/
SMILES	Sm TGR inh	Giardia FBPA inh	AmpC inh no detg	AmpC inh detg	RE007 growth inh
Cc1ccc(CNC(=O)c2nc(S(=O)(=O)Cc3ccc(C)cc3)ncc2Cl)cc1	?	/	/	4%	/
COc1ccc(C)c2sc(NC(=O)C3=COCCO3)nc12	0%	-27%	40µM*	?	/
CCOC(=O)c1ccc(NC(=O)c2nc(S(=O)(=O)Cc3ccccc3)ncc2Cl)cc1	8.9µM*	/	-26%	-14%	-2%
COc1cccc(C(NC(C)=O)c2nc(-c3cc4ccccc4o3)cs2)c1 (centres undefined)	/	/	/	/	6%
COC(=O)[C@@]1(Cc2ccccc2)[C@H]2C(=O)N(Cc3ccccc3)C(=O)[C@H]2[C@H]2CN=C(SCc3ccc(C)cc3)N21	/	/	-9%	/	-16%
CSC1=NCCN1C(=O)c1ccco1	0%	0%	-5%	?	11%
COc1ccc(C(=O)N/N=C(\C)c2ccc3c(c2)C2C=CCC2C(c2ccccc2)N3)cc1 (centres undefined)	10µM*	?	-4%	-9%	-12%
Cc1ccccc1OCC(=O)Nc1c(C)ccc2nsnc12	4%	/	/	-1%	/
COc1cccc(Nc2ncc3nc(-c4cccs4)c(=O)n(Cc4cccs4)c3n2)c1	/	-7%	/	/	/
CN1CCc2nc(SCC(=O)Nc3cccc(F)c3)c(C#N)c(-c3cccs3)c2C1	20µM*	-25%	-11%	-18%	8%
O=C(N1CCOCC1)C1(c2ccccc2)CCCCC1	14%	-4%	-5%	-13%	6%
O=C1C2=C(C(=O)c3ccccc31)C1O[C@](c3ccsc3)(Cc3c1ccc1ccccc31)O2	?	4%[12.9 µM]	-51%[11.4 µM]	-4%[22.9 µM]	/
Cc1ccc(N2C(=O)C3C4C=CC(CNC(=S)Nc5cccc(Cl)c5)(O4)C3C2=O)cc1 (centres undefined)	4µM*	2%	?	-5%	10µM*
CN(C)/C=C(\C#N)c1nc2ccccc2[nH]1	-1%	-6%	-34%	?	-15%
CCOc1ccc(CCNC(=O)COC(=O)/C=C/c2ccc(C)o2)cc1OCC	50µM*	/	77%	-9%	-1%
Cc1ccc(NC(=O)c2cc(NC(=O)CCCC(=O)O)ccc2Cl)cc1Cl	-13%	3%	-3%	-5%	-5%
O=C(c1ccc(CS(=O)(=O)c2ccc(Br)cc2)o1)N1CCOCC1	45µM*	-3%	-6%	-3%	15%
Cc1ccc(C(=O)CSc2nc(-c3ccccc3)ccc2C#N)cc1	0%	3%	-31%	-12%	13%
Cc1cc(-c2ccccc2)nc(N/N=C/c2ccc(O)cc2)n1	0%	/	-39%	0%	-3%
O=C(NCc1cccs1)C1CCCN1C(=O)Nc1ccccc1[N+](=O)[O-] (centres undefined)	-11%	5%	-10%	3%	-4%
CC(C)OCCCn1c(-c2ccco2)nc2nc3ccccc3nc21	50µM*	-7%	28%	-2%	4%
Cc1ccccc1OCC1CNC(=O)O1 (centres undefined)	/	0%	0%	-7%	7%
COCCC1CCCCN1C(=O)c1cc(COc2cccc(C(C)=O)c2)on1 (centres undefined)	-21%	/	61%	-1%	2%
CCOc1ccc(NC(=O)c2ccccc2-c2ccccc2C(=O)O)cc1	/	/	/	/	9%
CSCCC(=O)N1CCCC(CO)(CCCc2ccccc2)C1 (centres undefined)	-4%	12%	59%	-10%	-23%
